# Experimental data: ChEMBL document CHEMBL4513146, “CO-ADD screening of Karazin Kharkiv National University (Ukraine) compounds”
# Potency and affinity values are given separately.
# Experiments:
# Klebsiella pneumoniae = settings: Concentration 32 ug.mL-1;; ASSAY_TEST Inhibition of Bacterial Growth; detection method Absorption (OD600); MEDIA CAMHB; plate type 384well; NBS; CORNING #3640; time 18 hr
# Candida albicans = settings: Concentration 32 ug.mL-1; ASSAY_TEST Inhibition of Fungal Growth; detection method Absorption (OD530)
# Cryptococcus neoformans = settings: Concentration 32 ug.mL-1; ASSAY_TEST Inhibition of Fungal Growth; detection method Resazurin; Absorption (OD600-OD570); plate type 384well; NBS; CORNING #3640
SMILES,Inhibition (Klebsiella pneumoniae) [%],Inhibition (Candida albicans) [%],Inhibition (Cryptococcus neoformans) [%]
COC(=O)c1cccc(NC(=O)Cn2nc3ccc(-c4ccccc4)nn3c2=O)c1,-4.82,4.96,-15.91
CCCn1c(=O)c2ccc(C(=O)NC3CCCCC3)cc2n2c(=O)n(CC#N)nc12,5.71,1.88,-10.2
COc1ccc(NC(=O)Cn2nc3ccc(-c4ccccc4)nn3c2=O)cc1Cl,-6.25,19.43,-3.35
CC(C)CCn1c(=O)c2sccc2n2c(=O)n(CC(N)=O)nc12,10.09,-1.13,-22.72
Cc1c(Cl)cccc1NC(=O)Cn1nc2c(N3CCOCC3)nc3ccccc3n2c1=O,9.14,0.17,-24
Cc1ccc(NC(=O)c2ccc3nnc(SCC(=O)Nc4ccc(Br)cc4)n3c2)cc1,8.72,1.55,-17.05
O=c1c2sccc2n2c(=O)n(Cc3ccc(Br)cc3)nc2n1CCc1ccccc1,-2.03,27.87,-16.22
CCc1nnc2c(S(=O)(=O)N(Cc3cccc(C)c3)c3ccc(Cl)cc3)cccn12,3.49,0.59,-3.81
COc1ccccc1-n1ccn2c(SCc3ccccc3Cl)nnc2c1=O,10.5,2.3,-11.71
Cc1ccc(NC(=O)Cn2nc3ccc(C(=O)NCc4ccccc4)cn3c2=O)c(Br)c1,-0.66,7.92,-19.22
O=C(Cn1nc2c(Oc3ccccc3)nccn2c1=O)Nc1ccccc1C(F)(F)F,6.19,0.13,-8.9
CCOc1ccc(-n2ccn3c(SCC(=O)c4ccc(OC)c(OC)c4)nnc3c2=O)cc1,7.92,3.75,-6.73
O=C(Cn1nc2ccc(SCc3ccc(Cl)cc3)nn2c1=O)Nc1ccccc1C(F)(F)F,7.36,1.76,-11.3
COc1cc(OC)c(NC(=O)Cn2nc3ccc(SC4CCCCC4)nn3c2=O)cc1Cl,10.6,29.07,-6.25
COC(=O)c1ccc(NC(=O)Cn2nc3c(Oc4cccc(OC)c4)nccn3c2=O)cc1,5.51,12.96,-6.09
COc1ccc(CCn2c(=O)c3sccc3n3c(=O)n(CC(=O)c4ccccc4)nc23)cc1OC,16.06,0.73,-38.41
O=C(Cn1nc2nc(Nc3ccc(F)cc3)ccn2c1=O)N1CCOCC1,14.5,2.63,-13.19
Cc1ccc(-n2ccn3c(=O)n(Cc4ccccc4F)nc3c2=O)cc1C,7.33,0.26,-12.8
CCOc1ccccc1NC(=O)Cn1nc2c(Sc3ccccc3)nccn2c1=O,3.54,-0.33,-18.53
Cc1ccccc1NC(=O)Cn1nc2ccc(SC3CCCCC3)nn2c1=O,2.21,-1.85,-16.32
COc1ccc(NC(=O)c2ccc3nn(CC(=O)Nc4cccc(SC)c4)c(=O)n3c2)cc1,-1.25,7.63,-24.03
Cc1ccc(Oc2nccn3c(=O)n(CC(=O)Nc4ccccc4F)nc23)cc1,2.86,5.88,-5.76
O=c1c2sccc2n2c(=O)n(Cc3ccccc3F)nc2n1CCc1ccccc1,8.76,0.77,-30.71
CCCCOc1ccc(-c2cc3c4nnc(SCC(=O)Nc5ccc(C)c(C)c5)n4ccn3n2)cc1,4.46,-1.19,-6.11
CCOc1ccc(-n2ccn3c(SCC(=O)Nc4cc(Cl)ccc4OC)nnc3c2=O)cc1,12.81,1.86,-5.56
Cc1ccc(Cl)cc1NC(=O)CSc1nnc2ccc(C(=O)Nc3cccc(F)c3)cn12,3.53,4.15,-1.38
CCOc1ccccc1NC(=O)Cn1nc2c3c4c(sc3ncn2c1=O)CCCC4,2.08,2.9,-12.75
O=C(CSc1nnc2c(=O)n(Cc3ccc(F)cc3)ccn12)NCC1CCCO1 (centres undefined),11.7,1.72,-16.29
